A short description of assay [1]: Nuclear factor erythroid 2-related factor 2/antioxidant responsive element (Nrf2/ARE) small molecule agonists: qHTS cell viability counter screen in human keratinocytes (AID 1919968; active = well fitted curve in the direction sought with a large enough effect in the repeat runs; an effect the other way counts as inactive or inconclusive; note: nearly all actives have a fitted effect of over 55% in size). Summed up:
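Seed 1,500 KeratinoSens cells per well, then incubate 5 h at 37 C/5% CO2. Add compounds in DMSO and incubate 23 h. Add CellTiter-Fluor, wait 1 h and read fluorescence.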

A short description of assay [2]: Nuclear factor erythroid 2-related factor 2/antioxidant responsive element (Nrf2/ARE) small molecule agonists: luciferase reporter gene qHTS assay in human keratinocytes (AID 1919969). Note: nearly all actives have a fitted effect of over 35% in size. Note: potency is the fitted concentration of half-maximal effect. On the technique in general: In a reporter assay the amount or activity of a reporter protein is the signal.
Assay [3] concerns the target Gonadotropin-releasing hormone receptor (Homo sapiens) (UniProt P30968). Put plainly: Human gonadotropin-releasing hormone receptor (GnRHR) small molecule agonists, calcium flux assay in GnRHR-HEK293 cells (AID 1920063). Note: nearly all actives have a fitted effect of over 35% in size. Summed up: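 Cells: HEK293 stably expressing human GnRHR. Steps: overnight (18 h) culture, 1 h calcium dye loading at 37 C, compound addition, kinetic fluorescence read at 480/540 nm. Each compound tested at 15 concentrations in triplicate.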
A general note: Calcium flux is commonly read through the fluorescence of an indicator in the cells.

In assay [4] the target is KiSS-1 receptor (Homo sapiens) (UniProt Q969F8). Put plainly: Human kisspeptin (KISS1R) small molecule agonists, calcium flux assay in KISS1R-HEK293 cells (AID 1920064; active = well fitted curve in the direction sought with a large enough effect in the repeat runs; an effect the other way counts as inactive or inconclusive). The gist of the method:
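Cells plated and incubated 18 h; dye added, 1 h at 37 C; compounds in DMSO pinned in; signal read at 480/540 nm every second for 3 min. Each compound tested at 15 concentrations in triplicate.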

Assay [5] is described as follows: G protein-coupled receptor (GPCR) small molecule agonists, calcium flux assay: HEK293 wild type cell line counter screen (AID 1920065). Summed up: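 Counter-screen of the Tox21 10K library for non-specific calcium release: dye-loaded cells received compounds in DMSO and were monitored by kinetic fluorescence (480/540 nm, 3 min). Fifteen concentrations, run in triplicate.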

The nature of assay [6]: p53 small molecule agonists, cell-based qHTS assay with human liver microsomes (AID 1963577). Summed up:
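Compounds act here after metabolic activation: human liver microsomes and NADPH, both at 0.5 mg/mL final, were co-added to p53RE-bla cells. Incubation ran 16 h at 37 C, followed by LiveBLAzer detection.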

Assay [7] can be described thus: p53 small molecule agonists, cell-based qHTS assay with rat liver microsomes (AID 1963578). The gist of the method:
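Read-out is beta-lactamase reporter fluorescence (LiveBLAzer, 2 h, room temperature, dark) in p53RE-bla cells treated 16 h at 37 C with compound, rat liver microsomes and NADPH, both 0.5 mg/mL final.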
(In general: In qHTS, concentration-response curves come from the screen itself.)

Assay [8] in a line: p53 small molecule agonists, cell-based qHTS assay with human liver microsomes: qHTS cell viability counter screen (AID 1963579). Note: nearly all actives have a fitted effect of over 45% in size. The gist of the method:
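Cells carrying the p53 response-element beta-lactamase reporter are treated for 16 h at 37 C with test compounds in the presence of human liver microsomes and NADPH (both 0.5 mg/mL final); ATP-based CellTiter-Glo luminescence then reports viability.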

Assay [9] is described as follows: p53 small molecule agonists, cell-based qHTS assay (AID 1963582; active = well fitted activation curve with a large enough effect in the signal ratio in the repeat runs, not every such curve was filed as active; the % refers to the signal ratio). Summed up:
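Quantitative HTS in p53RE-bla cells: after a 5 h settling period, compounds delivered in DMSO were left on cells for 16 h at 37 C, and reporter induction was measured as fluorescence following 2 h substrate loading.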

The target of assay [10] is 5-hydroxytryptamine receptor 2A (Homo sapiens) (UniProt P28223). Kind of assay: 5-hydroxytryptamine receptor 2A (HTR2A) small molecule antagonists, cell-based qHTS assay (AID 1963586). Note: nearly all actives have a fitted effect of over 45% in size. Summed up: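 Antagonist-mode intracellular calcium assay: DOI (4 nM) added after 5 min compound pre-incubation at room temperature to dye-loaded HTR2A-CHO cells. Fluorescence followed for 3 min, sampled every second.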

For assay [11] the target is unchanged. Put plainly: 5-hydroxytryptamine receptor 2A (HTR2A) small molecule agonists, cell-based qHTS assay (AID 1963587). Note: nearly all actives have a fitted effect of over 30% in size. Summed up:
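Kinetic calcium-flux fluorescence (2 min, 1 sec intervals) after compound addition in agonist mode. HTR2A-CHO cells were cultured 18 h, then dye-loaded 1 h at 37 C.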

The nature of assay [12]: cAMP Responsive Elements (CRE) small molecule agonists, cell-based qHTS assay (AID 1963590). Summed up:
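Agonist mode qHTS in CRE-bla HEK 293T cells: compounds dosed from DMSO for 3 h at 37 C/5% CO2, followed by LiveBLAzer B/G FRET substrate for 2 h at room temperature.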

Assay [13] in a line: cAMP Responsive Elements (CRE) small molecule antagonists, cell-based qHTS assay (AID 1963591; active = well fitted inhibition curve with a large enough effect in the signal ratio in the repeat runs, not every such curve was filed as active; the % refers to the signal ratio). The gist of the method: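 Antagonist mode: test compounds are co-incubated with the adenylyl cyclase activator NKH477 (0.25 uM final) on CRE-bla HEK293T cells for 3 h at 37 °C, followed by LiveBLAzer substrate loading.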
For assay [14], the target named is D(2) dopamine receptor (Homo sapiens) (UniProt P14416). Put plainly: Dopamine D2 receptor (DRD2) small molecule agonists, cell-based qHTS assay (AID 1963594). Note: nearly all actives have a fitted effect of over 35% in size. Summed up:
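cAMP accumulation in DRD2-HEK293 cells measured by HTRF after 1 h detection; compounds added 10 min before NKH477 (200nM […]) forskolin-analogue stimulation, 30 min at room temperature, with Ro20-1724 present at 0.1 mM final.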

Assay [15] shares this target. Put plainly: Dopamine D2 receptor (DRD2) small molecule antagonists, cell-based qHTS assay (AID 1963595; active = well fitted inhibition curve with a large enough effect in the signal ratio in the repeat runs, with a control signal flat; the % refers to the signal ratio). The gist of the method:
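Antagonism was scored as restored cAMP in HEK293-DRD2 cells. These cells were stimulated with 200 nM NKH477 and 12 nM quinpirole for 30 min at room temperature, in the presence of 0.1 mM Ro20-1724.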

A short description of assay [16]: p53 small molecule agonists, cell-based qHTS assay: qHTS cell viability counter screen (AID 1963581). Note: nearly all actives have a fitted effect of over 45% in size. Summed up:
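Cells: HCT-116 with p53 response element-driven beta-lactamase. Treatment: 16 h, 37 C, compounds in DMSO. Read: CellTiter-Glo luminescence after 30 min RT.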

In assay [17] the target is Muscarinic acetylcholine receptor M1 (Homo sapiens) (UniProt P11229). Kind of assay: Cholinergic receptor muscarinic 1 (CHRM1) small molecule antagonists, cell-based qHTS assay (AID 1963588). Note: nearly all actives have a fitted effect of over 40% in size. Summed up: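 CHRM1-CHO calcium-flux assay, antagonist mode. Cells were seeded 18 h, dye-loaded 1 h at 37 C and given compound for 5 min at RT, then acetylcholine was added at 50nM. FDSS fluorescence was read 3 min; 15 concentrations, three runs.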

The target is the same in assay [18]. Kind of assay: Cholinergic receptor muscarinic 1 (CHRM1) small molecule agonists, cell-based qHTS assay (AID 1963589). Note: nearly all actives have a fitted effect of over 35% in size. The gist of the method:
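Agonist-mode qHTS in CHO cells stably carrying human muscarinic M1. Intracellular calcium is tracked by fluorescence every second after compound transfer; each compound runs at 15 concentrations in three independent runs.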

Assay [19] concerns the target Beta-2 adrenergic receptor (Homo sapiens) (UniProt P07550). Put plainly: Adrenergic beta2 receptor (ADRB2) small molecule antagonists, cell-based qHTS assay (AID 1963592). Note: nearly all actives have a fitted effect of over 50% in size. Note: potency is the fitted concentration of half-maximal effect. Summed up: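 Cells (CHO, stable ADRB2 overexpression) incubated 18-20hr at 37C; compounds added from DMSO; agonist mix (1nM isoproterenol, 100uM IBMX, 25uM Ro-20-1724) added; 0.5hr RT; d2-cAMP and anti-cAMP-cryptate added; 1hr RT; 665/615 nm read.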

Molecules are shown by their SMILES. A number with no mark means an inactive call. Results filed as inconclusive are left out. Activity calls are given as the source filed them. Unless noted, calls come from the whole dose curve.

Chain of D(2) dopamine receptor (Homo sapiens) (P14416 whole entry, looked up): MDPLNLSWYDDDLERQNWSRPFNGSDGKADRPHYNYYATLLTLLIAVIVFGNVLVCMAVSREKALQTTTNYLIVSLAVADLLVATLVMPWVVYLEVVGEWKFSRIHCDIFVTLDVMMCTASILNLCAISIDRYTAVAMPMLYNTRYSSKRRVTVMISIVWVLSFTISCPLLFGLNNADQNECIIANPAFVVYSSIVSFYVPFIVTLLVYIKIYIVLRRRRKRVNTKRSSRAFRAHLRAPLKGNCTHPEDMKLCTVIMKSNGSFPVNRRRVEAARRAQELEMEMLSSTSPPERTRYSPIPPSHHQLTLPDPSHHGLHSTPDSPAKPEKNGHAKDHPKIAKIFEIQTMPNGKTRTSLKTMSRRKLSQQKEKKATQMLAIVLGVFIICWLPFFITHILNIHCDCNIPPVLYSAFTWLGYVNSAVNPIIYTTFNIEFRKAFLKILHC
Chain of Gonadotropin-releasing hormone receptor (Homo sapiens) (P30968 whole entry, looked up): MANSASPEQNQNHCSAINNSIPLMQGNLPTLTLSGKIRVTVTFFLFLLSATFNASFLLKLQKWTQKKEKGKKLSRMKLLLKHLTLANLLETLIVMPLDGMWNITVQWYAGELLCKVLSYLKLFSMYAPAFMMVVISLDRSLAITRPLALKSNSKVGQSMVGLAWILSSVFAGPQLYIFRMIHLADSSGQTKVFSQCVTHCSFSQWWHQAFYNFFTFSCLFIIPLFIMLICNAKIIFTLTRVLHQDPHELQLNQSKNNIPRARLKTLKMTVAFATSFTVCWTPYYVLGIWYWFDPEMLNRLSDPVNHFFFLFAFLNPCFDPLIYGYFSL
Chain of 5-hydroxytryptamine receptor 2A (Homo sapiens) (P28223 whole entry, looked up): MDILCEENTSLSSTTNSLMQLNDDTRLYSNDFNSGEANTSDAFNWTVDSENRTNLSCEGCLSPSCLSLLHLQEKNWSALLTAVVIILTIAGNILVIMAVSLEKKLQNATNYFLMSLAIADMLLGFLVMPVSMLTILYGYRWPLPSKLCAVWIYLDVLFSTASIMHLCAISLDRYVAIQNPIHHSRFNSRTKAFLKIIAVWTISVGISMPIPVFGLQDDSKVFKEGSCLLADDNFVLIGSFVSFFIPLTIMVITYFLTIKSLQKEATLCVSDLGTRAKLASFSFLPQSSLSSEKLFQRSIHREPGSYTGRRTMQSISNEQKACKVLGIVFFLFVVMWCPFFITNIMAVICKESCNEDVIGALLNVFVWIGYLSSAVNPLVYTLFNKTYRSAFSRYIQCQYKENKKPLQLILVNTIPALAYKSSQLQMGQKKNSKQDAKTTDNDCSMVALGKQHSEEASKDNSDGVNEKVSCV
Chain of Muscarinic acetylcholine receptor M1 (Homo sapiens) (P11229 whole entry, looked up): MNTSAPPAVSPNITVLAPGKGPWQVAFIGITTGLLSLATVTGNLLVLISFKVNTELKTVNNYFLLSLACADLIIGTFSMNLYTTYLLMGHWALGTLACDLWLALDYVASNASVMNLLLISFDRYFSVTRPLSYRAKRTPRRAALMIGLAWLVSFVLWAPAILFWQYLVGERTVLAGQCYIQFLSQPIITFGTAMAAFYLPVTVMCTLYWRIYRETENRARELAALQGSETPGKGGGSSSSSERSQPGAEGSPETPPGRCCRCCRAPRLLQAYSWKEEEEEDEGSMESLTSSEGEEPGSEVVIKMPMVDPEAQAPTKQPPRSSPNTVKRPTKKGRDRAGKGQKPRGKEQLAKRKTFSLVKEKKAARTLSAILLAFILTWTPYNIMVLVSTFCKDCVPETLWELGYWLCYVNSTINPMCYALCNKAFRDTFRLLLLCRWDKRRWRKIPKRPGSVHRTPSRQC
Chain of KiSS-1 receptor (Homo sapiens) (Q969F8 whole entry, looked up): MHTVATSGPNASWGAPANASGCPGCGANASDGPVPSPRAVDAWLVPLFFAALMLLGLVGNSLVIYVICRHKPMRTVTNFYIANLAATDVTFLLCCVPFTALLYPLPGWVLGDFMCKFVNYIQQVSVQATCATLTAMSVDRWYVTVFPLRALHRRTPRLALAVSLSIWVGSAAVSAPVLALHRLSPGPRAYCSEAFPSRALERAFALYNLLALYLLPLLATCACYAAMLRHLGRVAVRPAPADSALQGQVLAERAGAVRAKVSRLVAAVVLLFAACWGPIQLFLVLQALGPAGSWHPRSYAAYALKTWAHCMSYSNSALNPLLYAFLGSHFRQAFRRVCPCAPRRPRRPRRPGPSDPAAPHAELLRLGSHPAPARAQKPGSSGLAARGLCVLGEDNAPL
Chain of Beta-2 adrenergic receptor (Homo sapiens) (P07550 whole entry, looked up): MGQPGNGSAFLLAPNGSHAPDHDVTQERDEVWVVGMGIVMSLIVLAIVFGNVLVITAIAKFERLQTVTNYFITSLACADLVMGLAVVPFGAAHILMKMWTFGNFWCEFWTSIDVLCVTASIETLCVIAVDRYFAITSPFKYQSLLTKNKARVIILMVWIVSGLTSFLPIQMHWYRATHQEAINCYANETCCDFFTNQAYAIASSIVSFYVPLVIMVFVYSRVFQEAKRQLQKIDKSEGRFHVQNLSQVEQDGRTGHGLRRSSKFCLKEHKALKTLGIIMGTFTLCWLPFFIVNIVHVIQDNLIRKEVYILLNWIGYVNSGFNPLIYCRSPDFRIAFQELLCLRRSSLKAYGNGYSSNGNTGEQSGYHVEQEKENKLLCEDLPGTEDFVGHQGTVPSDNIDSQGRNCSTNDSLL

Take `Cc1c(C(C)C)c(=O)n(-c2ccccc2)n1C`: the Potency entry in assay [1], in assay [2], in assay [3], in assay [6], in assay [7] and in assay [8] was “inactive” throughout. Besides, the Potency entry in assay [9], in assay [10], in assay [11], in assay [12], in assay [13] and in assay [14] was “inactive” in each case. In addition, in [15], the Potency entry is “inactive”. Further, the result in assay [4] and in [5] was inactive.

In the case of `CCC(C(=O)O)c1ccc(N2Cc3ccccc3C2=O)cc1` (centres undefined), the Potency result in assay [1], in assay [2], in [3], in assay [6], in assay [7] and in [8] was “inactive” in each case. Moreover, the Potency entry in [16], in assay [10], in assay [17], in [18], in assay [19] and in [14] was “inactive” throughout. In addition, in [15], the Potency result was “inactive”. For the same molecule, the outcome in [4] and in [5] was inactive.

With `CCc1ccc(CC)cc1`, the Potency entry in [1], in assay [2], in assay [3], in [6], in assay [7] and in assay [8] was “inactive” in each case. In addition, the Potency entry in assay [16], in assay [10], in assay [11], in assay [17], in assay [18] and in assay [12] was “inactive” throughout. Further, the Potency entry in assay [13] and in assay [15] was “inactive” throughout. The outcome in assay [4] and in [5] was inactive.

On to `COc1ccc2nc(NC(=O)Nc3ccccc3)sc2c1`, for which the Potency result in assay [1], in assay [3], in assay [6], in assay [7], in [8] and in assay [9] was “inactive” throughout. Moreover, the Potency entry in assay [10], in [11], in assay [17], in assay [18], in assay [12] and in [13] was “inactive” each time. For the same molecule, the Potency entry in [14] and in assay [15] was “inactive” throughout. The Potency in assay [2] is 0.596 µM (active); in assay [19] it was 11.9 µM (active). Also, the outcome in [4] and in assay [5] was inactive.

The values are drawn from PubChem BioAssay (Tox21).
